Hits are enriched below; roughly 3.3% of the tested compounds scored in any of these assays.
PRMT1 inh – inhibitors of human PRMT1; recombinant PRMT1, activity-based probe fluorescence polarization; Q99873; inhibition, % at 2.79 µM; actives 1.3% (n = 370,000);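 active means inhibition above about 21% made by adding two undisclosed values, limit read from the data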
TLR9-MyD88 inh – blocks human TLR9 binding to MyD88. Q9NR96+Q99836. CHO BLA complementation TLR9-MyD88, CCF4 FRET ratio. inhibition, % at 4.98 µM. actives 0.21% (n = 340,000);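 active means inhibition above the mean over all tested compounds plus 3 SD, cut at about 21% in these data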
rCAG RNA binder – molecules binding r(CAG) RNA repeats; r(CAG) RNA repeat, TO-PRO-1 dye displacement fluorescence; inhibition, % at 3 µM; actives 1.3% (n = 370,000);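 active means inhibition above the plate cutoff, the mean of all test compounds on that plate plus 3 SD, cut at about 35% in these data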;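 further: higher means more dye released from RNA so lower well fluorescence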
NOD2-RIPK2 inh – NOD2-RIPK2 protein interaction inhibition. AID 624267. CHO BLA complementation NOD2-RIPK2, CCF4 ratio. inhibition, % at 4.98 µM. actives 0.38% (n = 360,000); in the data active means inhibition above about 21%
ABHD5 PLIN5 PPI – inhibitors of human ABHD5-perilipin-5 interaction; inhibition, % at 4 µM; AID 602281; actives 0.78% (n = 360,000); Split G. princeps luciferase complementation, luminescence, 4 h;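 active means inhibition above the mean inhibition across every tested compound plus 3 SD, cut at about 22% in these data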
TLR4-MyD88 BLA – TLR4-MyD88 interaction inhibition in cells. O00206+Q99836. HeLa CL3-4 TLR4/MyD88 BLA complementation, FRET ratio. inhibition, % at 8.4 µM. actives 0.18% (n = 200,000). AID 861; in the data active means inhibition above about 25%
rCAG binder conf – r(CAG) RNA repeat binding, confirmation; TO-PRO-1 dye displacement fluorescence; actives 70% (n = 4,300); AID 652065; shares compounds with rCAG RNA binder; inhibition, % at 3 µM;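 active means inhibition above a per-plate cutoff, the mean inhibition of sample wells plus 3 SD, cut at about 35% in these data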;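 further: loss of TO-PRO-1 fluorescence as compound displaces dye from 1x1 AA loop RNA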
dCAG dye counter – DNA CAG dye complex inhibition counter-screen; shares compounds with rCAG RNA binder; d(CAG) DNA oligo TO-PRO-1 dye displacement, fluorescence; inhibition, % at 3 µM; actives 94% (n = 4,300); AID 652068;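 active means inhibition above its plate's cutoff, the mean test-well inhibition plus 3 SD, cut at about 4.8% in these data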;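 further: hits displace the dye from DNA and so lower well fluorescence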
Each line names hits and unclear results; the compound was inactive in the other large screens (follow-up assays come after a bar, where shown).

O=C(O)c1ccccc1OCC1CCCO1 (centres undefined)	none (no result: TLR4-MyD88 BLA)
Cc1noc(C)c1S(=O)(=O)Nc1ccc(C(=O)Nc2ccc(OC(F)(F)F)cc2)cc1	rCAG RNA binder 39 (no result: TLR4-MyD88 BLA) | rCAG binder conf inactive | dCAG dye counter 4.7
CCOC(=O)c1c(C)oc2c1cc(NS(=O)(=O)c1ccc(C(=O)O)cc1)c1ccccc12	rCAG RNA binder 67 (no result: TLR4-MyD88 BLA) | rCAG binder conf 55 | dCAG dye counter 20
O=S(=O)(c1ccccc1)N1CCN(c2cccc(Cl)c2)CC1	none (no result: TLR4-MyD88 BLA)
C=CCOC(=O)N1CCN(c2cccc(C(F)(F)F)c2)CC1	none
O=C1C2CC=C(Cl)CC2C(=O)N1CCc1c[nH]c2ccccc12 (centres undefined)	none
CCCc1cc(=O)[nH]c(SCC(=O)Nc2cc(S(=O)(=O)N(CC)c3ccccc3)ccc2Cl)n1	rCAG RNA binder 60 (no result: TLR4-MyD88 BLA) | rCAG binder conf 56 | dCAG dye counter 20
CC(=O)Nc1ccc(/C=C2\Sc3ccccc3C2=O)cc1	none (no result: TLR4-MyD88 BLA)
CCCOc1ccc(/C=N/NC(=S)Nc2ccccc2[N+](=O)[O-])c(O)c1	rCAG RNA binder 48.8 (no result: TLR9-MyD88 inh, NOD2-RIPK2 inh, ABHD5 PLIN5 PPI) | rCAG binder conf 45.5 | dCAG dye counter 19.7
Cc1ccc(S(=O)(=O)Nc2ccc3cc([N+](=O)[O-])ccc3c2[N+](=O)[O-])cc1	rCAG RNA binder 83 (no result: TLR4-MyD88 BLA) | rCAG binder conf 82 | dCAG dye counter 47
CCCCC[C@@H]1C=C(C(=O)O)[C@H](c2ccc3c(c2)OCO3)N1S(=O)(=O)c1ccc(C)cc1	rCAG RNA binder 64.7 (no result: TLR4-MyD88 BLA) | rCAG binder conf 53.8 | dCAG dye counter 20.7
CCOC(=O)C1=C(C)N=c2s/c(=C\c3ccc(OCC(=O)O)cc3)c(=O)n2C1c1ccccc1OC (centres undefined)	none (no result: TLR4-MyD88 BLA)
O=C(O)c1cccc(S(=O)(=O)N(Cc2ccccc2)c2ccccc2)c1	none
CC[C@@H]1C=C(C(=O)O)[C@H](c2ccc(Cl)c(Cl)c2)N1S(=O)(=O)c1ccc(C)cc1	rCAG RNA binder 46.0 (no result: TLR4-MyD88 BLA) | rCAG binder conf 41.0 | dCAG dye counter 12.3
COc1ccc(-c2cc(=O)oc3c(C)c(OCc4nn[nH]n4)ccc23)cc1	rCAG RNA binder 39.1 | rCAG binder conf inactive | dCAG dye counter 5.7
CCCCCOC(=O)Nc1ccc(S(=O)(=O)Nc2cccc([N+](=O)[O-])c2)cc1	rCAG RNA binder 48 | rCAG binder conf 45 | dCAG dye counter 10
O=C(NC1CCCCC1)NC1CCN(C(=S)NCc2ccco2)CC1	none
O=C(O)c1cc([N+](=O)[O-])ccc1NCCCc1ccccc1	rCAG RNA binder 37 (no result: TLR4-MyD88 BLA) | rCAG binder conf inactive | dCAG dye counter 6.5
O=C1NC(c2cc(Cl)cc([N+](=O)[O-])c2O)Nc2ccccc21 (centres undefined)	rCAG RNA binder 35 (no result: TLR4-MyD88 BLA) | rCAG binder conf 80 | dCAG dye counter 45
Cc1ccc(N=N/C(=C\O)C(=O)c2ccncc2)cc1	none
CN(C)C(CNc1ccc(S(C)(=O)=O)cc1[N+](=O)[O-])Cc1ccccc1 (centres undefined)	none (no result: TLR4-MyD88 BLA)
CC1(C(=O)NS(=O)(=O)c2ccc(Cl)cc2)CCN1C(=O)Cc1cccc2ccccc12 (centres undefined)	rCAG RNA binder 46 (no result: TLR9-MyD88 inh, TLR4-MyD88 BLA) | rCAG binder conf inactive | dCAG dye counter 7.6
COc1ccc(NC(=O)CSCC(=O)Nc2cc(Cl)ccc2N2CCCC2)cc1	none (no result: TLR4-MyD88 BLA)
CC[C@@H]1Cc2[nH][nH]c(=O)c2[C@H](c2ccc(Cl)cc2)O1	none (no result: TLR9-MyD88 inh, TLR4-MyD88 BLA)
O=C(Nc1cc(S(=O)(=O)N2CCOCC2)ccc1O)c1ccc(NS(=O)(=O)c2ccc(Cl)s2)cc1	rCAG RNA binder 64 | rCAG binder conf 42 | dCAG dye counter 12
N#C/C(=C\c1ccc(C(=O)O)cc1)c1nc2sc3c(c2c(=O)[nH]1)CCCC3	rCAG RNA binder 45.3 (no result: TLR4-MyD88 BLA) | rCAG binder conf 54.9 | dCAG dye counter 21.6
O=C(O)c1cccc(Nc2nc(-c3ccccc3)nc3ccccc23)c1	rCAG RNA binder 49 (no result: TLR4-MyD88 BLA) | rCAG binder conf inactive | dCAG dye counter 7.6

Screening data as filed in PubChem BioAssay.
